Measurements published in PubChem BioAssay AID1303 (The Scripps Research Institute Molecular Screening Center, 2008).
This is one part of the list. A number with no mark means an inactive call. Calls of active or inactive are those of the source.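 Rule for the calls: active = inhibition above the mean of solvent-only control wells plus 3 SD of those wells (cut at about 15% in these data); inactive = the rest.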

experiment: inhibition of NF-kB transcriptional signalling – cell-based, HEK293T, luciferase luminescence, TNF-alpha, counter-screen for STAT1 inhibitor project (AID 1303); details: HEK293T NF-kB luciferase reporter, TNF-alpha induced, at 5.7 µM, hits give high values;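 note: 0% = DMSO with TNF-alpha and 100% = MG-132 control with TNF-alpha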

With `O=C(CCl)N(Cc1cccc([N+](=O)[O-])c1)c1cccc(Cl)c1` the inhibition was 37.9% (active).
For `C[C@@H]1C[C@@H]2O[C@H]2/C=C\C=C\C(=O)Cc2c(Cl)c(O)cc(O)c2C(=O)O1`, the inhibition was 54.9% (active).
With `CCOC(=O)N1CCN(C(=O)C2CCN(c3ncnc4c3sc3cccc(F)c34)CC2)CC1` the inhibition was 20.1% (active).

Point of comparison: `NS(=O)(=O)c1cccc(NC(=O)CSc2nc3ccccc3n2-c2ccccc2)c1`, inhibition 1.57%. Against it:
- COc1ccc(C(=O)Nc2ccccc2C(=O)N/N=C/c2ccccc2OC)cc1 — higher, 10.2%
- CCOC(=O)N1CCN(C(=O)CSc2nnc(-c3c[nH]c4ccccc34)n2CCOC)CC1 — higher, 3.03%
- CCOC(=O)C(=CNc1cccc(C)n1)C(=O)OCC — lower, -2.27%
- Cc1ccc(C2=Nc3c(ccc4ccccc34)C(c3ccncc3)=NN2)cc1 — higher, 4.77%
- COc1ccc(C2CC(c3cccs3)=NN2c2nc(C)c(C(C)=O)s2)cc1OC (stereo not given) — lower, 1.4%
- COC(=O)C1=CN(Cc2ccc(OC)c(OC)c2)C=C(C(=O)OC)C1c1cccs1 — lower, -1.6%
